Laboratory results reported in publication PMC6925144, “A prospective compound screening contest identified broader inhibitors for Sirtuin 1” (Scientific Reports, 2019).
Whole data set: some 3,200 compounds, median “TSA(without NAD+) / Primary screening (TSA) / delta Tm (K)” near -0.07, cut for the highest 2% near 0.37. The entries come from a sample that favours the highest values as a whole.

Target: NAD-dependent deacetylase Sirtuin 1 (human, UniProt Q96EB6)
Assay: primary screen, delta tm
Parameters: single well (n = 1)
Conditions: 10 µM
Protocol: A total of 3,192 compounds extracted from the proposed lists were first screened by thermal shift assay (TSA), which determined a melting temperature shift (ΔTm) of Sirtuin 1 upon the addition of a test compound at a concentration of 10 µM (n = 1) with primary hit criteria of ΔTm > 0.45 K or ΔTm < −1.5 K. Primary hits (48 compounds) were retested in the same assay at three concentrations (5, 10, 20 µM, n = 4) for hit confirmation and for dose-dependency check. Secondary hits (41 compounds) were checked their selectivity for Sirtuin 1 based on counterscreening on unrelated protein targets (bovine carbonic anhydrase (CA) and recombinant SH2 domain of hABL1 kinase (ABL1)) at three different concentrations (5, 10, 20 µM, n = 4), which yielded 38 hit compounds, hereafter referred to as TSA hits. The TSA screening above was conducted in the absence of NAD+.

Chain of NAD-dependent deacetylase Sirtuin 1 (Q96EB6 2-747 limits assumed): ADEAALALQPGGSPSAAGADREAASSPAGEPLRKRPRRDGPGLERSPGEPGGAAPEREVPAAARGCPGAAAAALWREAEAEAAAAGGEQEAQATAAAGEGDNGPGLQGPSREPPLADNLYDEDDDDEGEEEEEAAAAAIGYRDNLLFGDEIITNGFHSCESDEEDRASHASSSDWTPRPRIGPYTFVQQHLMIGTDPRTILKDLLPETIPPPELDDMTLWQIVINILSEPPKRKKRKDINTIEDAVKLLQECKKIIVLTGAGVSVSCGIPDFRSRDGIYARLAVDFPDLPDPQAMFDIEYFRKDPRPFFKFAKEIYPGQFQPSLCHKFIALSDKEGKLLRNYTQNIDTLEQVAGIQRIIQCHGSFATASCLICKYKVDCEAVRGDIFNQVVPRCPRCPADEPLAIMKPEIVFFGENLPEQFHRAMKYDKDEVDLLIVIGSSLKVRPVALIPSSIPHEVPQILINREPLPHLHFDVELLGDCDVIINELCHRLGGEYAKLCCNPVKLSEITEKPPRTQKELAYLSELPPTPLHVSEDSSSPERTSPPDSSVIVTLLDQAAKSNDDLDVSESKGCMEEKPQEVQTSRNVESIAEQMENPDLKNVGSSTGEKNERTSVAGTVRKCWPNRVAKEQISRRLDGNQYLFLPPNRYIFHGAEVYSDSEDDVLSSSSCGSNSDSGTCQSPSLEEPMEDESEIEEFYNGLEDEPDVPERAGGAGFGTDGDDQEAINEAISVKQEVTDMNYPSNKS

Compound	TSA(without NAD+) / Primary screening (TSA) / delta Tm (K)
Cc1sc2nc(CSc3ccccc3)nc(N3CCCC(C(N)=O)C3)c2c1C (stereo not drawn)	-0.12 K
COc1ccc(NC(=O)C2=COCCO2)cc1S(=O)(=O)N1CCOCC1	-0.13 K
CC(NC(=O)CNC(=O)CNC(=O)c1cccs1)c1ccccn1 (stereo not drawn)	-0.23 K
CCCCCCCCNC(=O)/C(C#N)=C/c1c[nH]c2ccccc12	0.58 K
CCCCOC(=O)c1ccc(NC(=O)COC(=O)CNC(=O)C23CC4CC(CC(C4)C2)C3)cc1	0.48 K
CC(OC(=O)c1cccc(S(=O)(=O)Nc2ccc(F)cc2)c1)c1nc2ccccc2c(=O)[nH]1 (stereo not drawn)	0.02 K
O=C1CCCN1Cc1ccc(-c2ccccc2CNC(=O)C23CC4CC(CC(C4)C2)C3)cc1	-0.28 K
Cc1cccc2c(CC(=O)O)c(-c3ccccc3)[nH]c12	-0.02 K
Cc1ccc2c(c1)c(=O)n(C)c1nnc(CN3CCc4ccccc4C3)n21	-0.32 K
NC(=O)c1cccc(CN2CCCC2c2ccsc2)c1 (stereo not drawn)	-0.08 K
CC(NC(=O)COC(=O)CCCN1C(=O)c2cccc3cccc(c23)C1=O)C12CC3CC(CC(C3)C1)C2 (stereo not drawn)	-0.34 K
O=C1CCCCC(C(=O)Nc2ccc(-c3nc4ccccc4[nH]3)cc2)N1 (stereo not drawn)	-0.03 K
Oc1cccc2c1Cc1c-2nc2ccc(Cl)cc2c1-c1ccccc1Cl	0.38 K
CC1CCc2[nH]c3ccc(C(=O)Nc4cccc(S(=O)(=O)N(C)c5ccccc5)c4)cc3c2C1 (stereo not drawn)	0.42 K
Cc1ccc(C2C(C(=O)c3cc4ccccc4o3)=C(O)C(=O)N2CCCN2CCOCC2)o1 (stereo not drawn)	0.02 K
NC(=O)c1ccc(OCC(=O)NC(=O)NCc2cccs2)cc1	0.03 K
Cc1nn(CC(=O)N2CCC(N3CCCC3C(N)=O)CC2)cc1-c1ccccc1 (stereo not drawn)	-0.22 K
O=C(CCc1c[nH]c2ccccc12)Nc1nnc(-c2ccccc2)o1	0.52 K
CC(C)CC(=O)Nc1ccc(C(=O)COC(=O)CNC(=O)CC23CC4CC(CC(C4)C2)C3)cc1	-0.04 K
Cc1c(CCC#N)c(Cl)n2c(nc3ccccc32)c1C#N	-0.04 K
CN(CC(=O)Nc1cccc2ccccc12)C(=O)C1=COCCO1	-0.23 K
O=C1NC(=S)N/C1=C\c1ccccc1OCc1ccc(C(=O)O)cc1	0.38 K
O=C(CCc1c[nH]c2ccccc12)Nc1ccc2nc[nH]c(=O)c2c1	0.26 K
O=C1NC(=S)NC(=O)C1=NNc1c(F)cccc1F	-0.08 K
